The panel holds about 83,000 compounds, 20% with a hit somewhere; the sample as a whole holds those more often.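 The test compound was applied at a single concentration to cells in 96-well plates for 48 hours, and percent growth was recorded.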 Values without a mark were called inactive. Active and inactive are the calls of the source. How the source made its calls: active means growth percent below 10; inactive means the rest.

The test system of this assay is NCI-H522 lung. The assay is described as follows: NCI-60 one-dose screen, 48 h (100 = growth as untreated, 0 = no growth, -100 = all killed). As to conditions: 10 µM unless noted.
As for `CCOc1cc2ncc(C#N)c(Nc3ccc(F)c(Cl)c3)c2cc1NC(=O)/C=C/CN(C)C`, the growth was -57.5% (active).

Take `CCN(CC)CCNC(=O)c1c(C)[nH]c(/C=C2\C(=O)Nc3ccc(F)cc32)c1C`: the growth is -46% (active).

As for `COc1ccc2c(CCC(c3ccccc3)c3ccccc3)c3[n+](cc2c1OC)CCc1cc2c(cc1-3)OCO2`, the growth was -0.122% (active).

On to `C[C@@H](Oc1cc(-n2cnc3ccc(CN4CCN(C)CC4)cc32)sc1C(N)=O)c1ccccc1C(F)(F)F`, for which the growth is -13.5% (active).

Take `CC(C)=CCc1cc2c(cc1O)C1=C(C(=O)C3=C(NCCS3(=O)=O)C1=O)C(C=C(C)C)O2` (stereo not given): the growth was -4.35% (active).

On to `CC(N)C(Cc1ccc(Cl)cc1)c1ccc(Cl)cc1` (stereo not given), for which the growth was -18.1% (active).

As to `Clc1nc(Cl)c2ncn(CC#CCn3cnc4c(Cl)nc(Cl)nc43)c2n1`, the growth was -71.2% (active).

In the case of `O=C(Cc1ccc(-c2ccc(OCCN3CCOCC3)cc2)cn1)NCc1ccccc1`, the growth was -5.77% (active).

`Cc1nc(NC(=O)N2CCC[C@H]2C(N)=O)sc1-c1ccnc(C(C)(C)C(F)(F)F)c1`: the growth is 33.6%.

As to `COc1ccc2c(CCCc3ccc(Cl)cc3Cl)c3[n+](cc2c1OC)CCc1cc2c(cc1-3)OCO2`, the growth is -12.4% (active).

On to `Cc1c(Cn2c(C)nc3c(C(=O)O)cc(N4CCOCC4)cc32)cccc1C(F)(F)F`, for which the growth is 62.9%.

Regarding `COc1cc2nccc(Oc3ccc(NC(=O)C4(C(=O)Nc5ccc(F)cc5)CC4)cc3)c2cc1OC`, the growth is 11.4%.

Regarding `C=CCCCC(=O)CCC(=O)OCC1O[C@@H](O[C@@H]2C(O)[C@@H](OC(C)=O)C(C)O[C@H]2O[C@H](CC=C)CCCCC)C(O)[C@@H](OC(=O)/C(C)=C/C)[C@@H]1OC(=O)/C=C/c1ccccc1` (stereo not given in full), the growth is 34.8%.

Take `O=c1[nH]ccc2c(S(=O)(=O)N3CCCNCC3)cccc12`: the growth was 17.3%.

Regarding `CC1(C=O)NC(=O)NC1=O` (stereo not given), the growth was 77.1%.

Consider `Cc1ccc(NC(=O)c2ccc(CN3CC[C@H](N(C)C)C3)c(C(F)(F)F)c2)cc1Nc1nccc(-c2cncnc2)n1`, for which the growth is -29.7% (active).

Consider `O=C(Nc1cccc(Cl)c1)Nc1ncc(CCNc2ncnc3ccsc23)s1`, for which the growth was 13%.

`Cn1ccnc1C(=O)/C=C/c1ccc(CC(=O)Nc2ccc(Br)cc2)cc1`: the growth is 2.89% (active).

For `CNC(=O)c1nn(C)c2c1C(C)(C)Cc1cnc(Nc3ccc(N4CCN(C)CC4)cc3)nc1-2`, the growth is -29.4% (active).

As for `COc1cccc2cc(-c3nc(C4CCC(C(=O)O)CC4)n4ncnc(N)c34)[nH]c12` (stereo not given), the growth was -1.72% (active).

For `CNc1ncc2cc(-c3cc(NC(=O)NCCC(C)(C)C)c(F)cc3C)c(C)nc2n1`, the growth was -5.5% (active).

Regarding `Cc1cc(C(=O)Nc2cc(Oc3ccc4nc(NC(=O)C5CC5)cn4n3)ccc2C)n(C)n1`, the growth was 14.1%.

Turning to `O=C(Cc1ccc(/C=C/C(=O)c2ncc[nH]2)cc1)Nc1ccc(Br)cc1`, the growth is 13.2%.

Take `CCc1ccc(C2=C(O)C(=O)C(c3ccc(CC)cc3)=C(O)C2=O)cc1`: the growth was -20.7% (active).

For `CNC(=O)c1cccc2cc(Oc3ccnc4cc(OCC5(N)CC5)c(OC)cc34)ccc12`, the growth is 46.3%.

For `CCCCN1CCCC[C@@H]1C(=O)N[C@H](C(=O)N(C)[C@H](CCc1nc(C(=O)N[C@@H](Cc2ccccc2)C[C@H](C)C(=O)OC)cs1)C(C)C)C(C)C`, the growth was 49.6%.

For the molecule `COc1cnc2c(c1)C(=O)c1c-2n(CCCN2CCC(N)CC2)c(=O)c2cc([N+](=O)[O-])ccc12`, the growth is 42.2%.

For the molecule `C=CC(=O)Nc1cc2c(Nc3ccc(F)c(Cl)c3)ncnc2cc1OCCCN1CCOCC1`, the growth was -74.6% (active).

`NC(=O)c1c(OCc2c(F)cc(Br)cc2F)nsc1NC(=O)NCCCCN1CCCC1`: the growth was -61.8% (active).

As to `CCc1nc2ccc(Cc3ccc(C(=O)NO)cc3)cc2c(=O)n1CCc1ccccc1`, the growth is -86.5% (active).

Turning to `Cc1cc(N(CCNc2ccnc3cc(Cl)ccc23)Cc2ccc3c(c2)OCO3)nc(N2CCN(C)CC2)n1`, the growth was 7.7% (active).

With `Cc1ccc2oc(=O)cc(-c3cc(-c4cc5ccccc5oc4=O)nc(N)c3C#N)c2c1`, the growth is 87.6%.

As for `Cc1[nH]c(/C=C2\C(=O)Nc3ccc(F)cc32)c(C)c1C(=O)NC[C@H](O)CN1CCOCC1`, the growth was 45.4%.

Consider `O=C(Nc1cn[nH]c1-c1nc2ccc(CN3CCOCC3)cc2[nH]1)NC1CC1`, for which the growth was 11.5%.

Take `O=C1CSC(c2c(F)cccc2Cl)N1NC(=O)C(O)(c1ccccc1)c1ccccc1` (stereo not given): the growth was 88.4%.

Values taken from PubChem BioAssay (NCI).
